High-throughput results: PubChem BioAssay, Paczesny and Yang Labs, IUPUI and University of Michigan
ST2 inh: inhibitors of human ST2 (IL1RL1) binding to IL-33, primary screen, biochemical, AlphaLISA. Interleukin-1 receptor-like 1 (Homo sapiens), Q01638. AlphaLISA ST2-Fc/biotin-IL-33 interaction, 1 h. inhibition, % for hits at 17 µM. 78,000 compounds, 2.3% hits; in the data active = inhibition above about 30%
Target sequence (Q01638 whole entry, looked up): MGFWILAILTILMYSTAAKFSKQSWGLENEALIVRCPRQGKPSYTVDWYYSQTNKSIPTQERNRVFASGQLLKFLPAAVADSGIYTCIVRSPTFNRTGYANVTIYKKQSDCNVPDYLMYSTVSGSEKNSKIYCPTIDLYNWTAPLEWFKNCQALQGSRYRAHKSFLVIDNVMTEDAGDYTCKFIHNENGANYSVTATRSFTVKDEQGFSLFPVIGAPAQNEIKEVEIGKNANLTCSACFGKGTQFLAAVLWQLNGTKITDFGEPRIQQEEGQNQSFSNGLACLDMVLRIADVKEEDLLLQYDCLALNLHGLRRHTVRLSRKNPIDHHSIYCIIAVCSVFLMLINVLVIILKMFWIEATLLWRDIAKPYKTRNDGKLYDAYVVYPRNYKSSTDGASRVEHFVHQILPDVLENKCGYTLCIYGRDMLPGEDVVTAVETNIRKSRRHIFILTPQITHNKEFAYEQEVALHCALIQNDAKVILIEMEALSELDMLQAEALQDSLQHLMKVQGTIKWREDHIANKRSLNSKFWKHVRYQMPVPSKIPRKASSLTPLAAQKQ
Of the large screens only hits and unclear results are named; the others gave an inactive call; ! = a repeat was not active. The full list was thinned out, with hits kept by preference.

CCOC(=O)c1cccc(NC(=O)N2CC[C@@H](CC(=O)N(CC)C(=O)NCCCN(C)C)[C@@H](CC)C2)c1	none
Nc1ccnn1-c1ccccc1	none
CC(C)c1ccc(NC(=O)O[C@@H]2CO[C@H]3[C@@H]2OC[C@@H]3NC(=S)Nc2ccccc2)cc1	none
COc1ccc2cc3cc(C(=O)Nc4ccc(OC)c(Cl)c4)sc3nc2c1	ST2 inh 38.0%
O=C(CCCCCn1c(=O)[nH]c2ccsc2c1=O)NCc1ccccc1Cl	none
O=C(CCS(=O)(=O)c1cccc2nonc12)NCCc1ccccc1	none
CC(C)C1CN(C(=O)c2scc3c2OCCO3)CCC(=O)N1CC1CC1 (stereo not drawn)	none
COc1ccc(S(=O)(=O)Nc2ccc(S(=O)(=O)Nc3cc(OC)ccc3OC)cc2)cc1	ST2 inh 49.0%
Cc1ccccc1NCN1C(=O)c2cccc([N+](=O)[O-])c2C1=O	none
O=C(COc1cc(=O)n2c(n1)SCCC2)c1ccccc1	ST2 inh 64%
CC(C)[C@@H](C)n1c(CCc2ccccc2)n[nH]c1=O	none
Cn1c(=O)c2c(nc(NCc3ccc4c(c3)OCO4)n2Cc2ccc(Cl)cc2)n(C)c1=O	none
COc1cc(/C(C#N)=C/c2ccccc2F)c([N+](=O)[O-])cc1OC	none
CCn1c(=O)n(-c2ccc(C)c(C)c2)c2nc(-c3ccc(C)c(C)c3)nc(C(N)=O)c21	none
O=C1S/C(=C/c2cccc(Cl)c2)C(=O)N1CN1CCCCC1	none
O=C(O)c1ccncc1C(=O)O	none
Cc1csc(=Nc2ccccc2)n1CC(=O)c1ccccc1	ST2 inh 36%
CCOC(=O)C1(CCOc2ccccc2)CCN(C(=O)C2CC(C(C)C)=NO2)CC1 (stereo not drawn)	none
Cc1cc(NC(=O)c2ccc3ccccc3c2)nc2c1c(=O)oc1ccccc12	none
CNC(=O)c1ccc(/C=C2\Sc3ccccc3N(Cc3ccc(F)cc3)C2=O)cc1	none
COc1ccc(CCN(C)C2CCCN(Cc3ccccc3F)C2)cc1OC (stereo not drawn)	none
CC1CCN(C(=O)C2(S(=O)(=O)c3ccc(Cl)cc3)CC2)CC1	none
CSC1=N/C(=C\c2cc(Br)ccc2OCC(=O)O)C(=O)S1	none
Cc1cccc(OCCCC(=O)Nc2ncn[nH]2)c1	none
COC(=O)C1CCN(C(=O)c2cc3c(=O)n4ccccc4nc3n2C)CC1	none
c1nnnn1CCCN1CCOCC1	none
CSc1cccc(NC2=NC3CS(=O)(=O)CC3S2)c1 (stereo not drawn)	none
Oc1oc(-c2ccc(Br)cc2)nc1C=Nc1ccc(Br)cn1	none
Cc1ccc(N=Cc2c(Nc3cccc(Cl)c3)nc3c(C)cccn3c2=O)cc1	none
Cc1[nH]cnc1CN(C)Cc1nc(-c2cccnc2)no1	none
[O-][n+]1c2ccccc2[n+]([O-])c2cc(O)ccc21	ST2 inh 35%
Cc1c(N=Cc2ccc([N+](=O)[O-])o2)c(=O)n(-c2ccccc2)n1C	none
O=C(CN1CCN(Cc2cccc(Cl)c2)C1=O)NCCN1CCOCC1	none
CCOC(=O)c1ccc(Nc2ncnc3nc[nH]c23)cc1	ST2 inh 30%
CC(C)(CC(=O)O)CC(=O)N1Cc2[nH]cnc2C[C@H]1c1nc(-c2ccc3c(c2)OCO3)no1	none
COc1ccccc1Oc1ncccc1CNC(=O)C1CCOC1 (stereo not drawn)	none
Cc1cccc(C(=O)Nc2ccc(NC(=O)c3ccc(C)c([N+](=O)[O-])c3)cc2)c1	ST2 inh 32%
COc1cc(OC)c(C2SCCN2S(=O)(=O)c2cccc(C)c2)cc1OC (stereo not drawn)	none
CCOC(=O)c1sc(Nc2nc3ccc(F)cc3s2)nc1C	none
CN1C[C@@H](NC(=O)CC(C)(C)CC(=O)O)C[C@H]1c1nc(-c2ccc(F)cc2)no1	ST2 inh 30%
Cc1ccc(N(C(=O)Cc2ccccc2)C2C=CS(=O)(=O)C2)cc1 (stereo not drawn)	none
Cc1nc2sc(C(c3ccccc3)N3CCN(c4ccccc4)CC3)c(O)n2n1 (stereo not drawn)	none
COc1ccc(C(=O)NCCn2cc(SCc3ccccc3F)c3ccccc32)cc1	none
Cc1cc(N2CCOCC2)nc2ccc(NC(=O)CCC(=O)N(C)c3cccc(Cl)c3)cc12	none
Cc1ccccc1C(=O)Nc1nc2ccc(Br)cc2s1	none
O=C1c2cccc([N+](=O)[O-])c2C(=O)N1C1CCCCCCC1	ST2 inh 36.0%
CC(NC(=O)c1cn(C)c(=O)c2c1c1ccccc1n2C)c1ccc2c(c1)OCCO2 (stereo not drawn)	none
CC(C)c1ccc(NC(=O)CCN2CCN(CC3CCCO3)CC2)cc1 (stereo not drawn)	none
O=C(Nc1ccc(F)cc1)N1C[C@@H]2C[C@H](C1)c1ccc(NS(=O)(=O)c3cccs3)c(=O)n1C2	none
CCOc1ccc(C2CC(c3ccccc3OC)n3ncnc3N2)cc1 (stereo not drawn)	none
COc1ccc(CNc2c([N+](=O)[O-])c(=O)oc3ccccc23)cc1	none
O=C(NCCCN1CCOCC1)N1c2ccccc2Sc2ccccc21	none
Cn1ccnc1CN(Cc1ccc2c(c1)OCCO2)C1CC1	none
O=C(O)[C@@H]1[C@H](C(=O)Nc2cccc3cccnc23)[C@@H]2C=C[C@H]1C2	none
Cc1ccc(Nc2cc(C)nc(Nc3ccc(NC(=O)CCC4CCCC4)cc3)n2)cc1	none
O=C(c1ccc2c(=O)n(CCc3ccccc3)c(=O)[nH]c2c1)N1CCc2ccccc2C1	none
Cc1nc2nc(C)c(NC(=O)Nc3ccc(C)c(F)c3)c(=O)n2[nH]1	none
COCCN(Cc1ccc(C)cc1)Cc1c(Cl)nc2sccn12	none
COc1ccc(C2C(C#N)=C(N)OC3=C2C(=O)CC(c2ccccc2)C3)cc1 (stereo not drawn)	none
O=C(c1cc([N+](=O)[O-])ccc1N1CCOCC1)N1CCOCC1	none
Cc1cccn2c(=O)c(C=Nc3ccccc3)c(NCc3ccco3)nc12	none
COc1ccc(C2=NN(S(=O)(=O)c3ccc(C)cc3)C(c3ccc(F)cc3)C2)cc1OC (stereo not drawn)	none
O=C(NCCN1CCOCC1)Nc1ccc(Cl)cc1	none
O=[N+]([O-])c1ccccc1CN1CCN(c2ncccn2)CC1	ST2 inh 31%
Cc1ccc(NC(=O)NC[C@H]2O[C@@H](CC(=O)N3CCCC3)[C@H](O)[C@@H]2O)cc1	none
CCOC(=O)C1(Cc2ccccc2)CCCN(C(=O)C#Cc2ccccc2)C1 (stereo not drawn)	ST2 inh 42%
COc1ccc(-c2noc([C@@H]3C[C@H](NS(=O)(=O)c4cccs4)CN3C)n2)cc1	ST2 inh 41.0%
CCOC(=O)c1ccc(N2C(=O)CC(N3CCN(Cc4ccc(Cl)cc4)CC3)C2=O)cc1 (stereo not drawn)	none
COc1ccc(CNc2ccc3c(c2)ncn3C(C)(C)C)cc1OC	none
COc1ccccc1N1C(=O)CC(N2CCOCC2)C1=O (stereo not drawn)	none
Cc1ccc(C2=N/C(=C\c3ccc(N(C)C)cc3)C(=O)O2)cc1[N+](=O)[O-]	ST2 inh 30.0%
O=C(NCCC(c1ccccc1)c1ccccc1)C1CC12CCN(C(=O)c1ccc[n+]([O-])c1)CC2 (stereo not drawn)	ST2 inh 34.0%
O=C(O)c1ccc(N2CCCC2)c([N+](=O)[O-])c1	none
O=C1NC(=O)/C(=C\c2ccc(-c3ccc(Cl)c([N+](=O)[O-])c3)o2)S1	ST2 inh 69%
CCOc1cc(C(=O)Nc2ccc3sc(C)nc3c2)cc(OCC)c1OCC	none
COc1ccc(/C=C2\N=C(c3ccccc3C)OC2=O)cc1	none
Cc1nn(C)c(C)c1CNC(=O)CN1C(=O)C2CCCCN2c2ccc(S(=O)(=O)N(C)C)cc21 (stereo not drawn)	none
